Measured values as given in PubChem BioAssay (EPA / NIEHS).
Active and inactive are the calls of the source. How the source made its calls: active means hit-call score of the fitted dose curve at least 0.9, where 1 is the maximum; inactive means score below 0.9.

Assays:
[1] = read-out: Epidermal growth factor receptor (EGFR), EGFR (gene 1956); experiment: BSK_hDFCGF_EGFR: BioMAP Diversity Plus: hDFCGF Assay for Epidermal growth factor receptor (EGFR) Biomarker Activity (AID 2283057); details: primary human foreskin fibroblasts; actives raise or lower the signal
How it was run: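 EGFR levels by ELISA in human dermal fibroblast cultures, 24 h post-treatment, fitted bidirectionally versus DMSO. Parallel wells stained with sulforhodamine B to detect overt cytotoxicity.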

[2] = read-out: Interleukin-8 (IL8), CXCL8 (gene 3576); experiment: BSK_hDFCGF_IL8: BioMAP Diversity Plus: hDFCGF Assay for Interleukin-8 (IL8) Biomarker Activity (AID 2283058); details: primary human foreskin fibroblasts; actives raise or lower the signal
How it was run: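 Primary human foreskin fibroblasts (hDFCGF system) dosed with chemical; IL-8 measured by ELISA 24 hours later. Bidirectional curve fitting relative to DMSO baseline; cytotoxicity tracked in parallel cultures by SRB total protein staining.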

[3] = BSK_hDFCGF_Proliferation: Cell Proliferation Assessment in the BioMAP Diversity Plus: hDFCGF Assay (AID 2283059); details: primary human foreskin fibroblasts;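 further: curves fitted for both rise and fall of signal versus DMSO baseline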
How it was run: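 Sub-confluent human foreskin fibroblast cultures receive test chemical […]. Relative cell number is quantified by sulforhodamine B staining (0.1%, after 10% TCA fixation) at 560 nm, with bidirectional fitting referenced to DMSO.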

[4] = read-out: Macrophage colony-stimulating factor (MCSF), CSF1 (gene 1435); experiment: BSK_hDFCGF_MCSF: BioMAP Diversity Plus: hDFCGF Assay for Macrophage colony-stimulating factor (MCSF) Biomarker Activity (AID 2283060); details: primary human foreskin fibroblasts; actives raise or lower the signal
How it was run: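 Human foreskin fibroblast primary cultures; M-CSF measured by ELISA 24 hours after chemical dosing. Bidirectional fitting relative to DMSO, with overt cytotoxicity tracked by parallel SRB total-protein staining (0.1% SRB, 10% TCA fixation, 560 nm).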

[5] = BSK_hDFCGF_SRB: Viability Assessment in the BioMAP Diversity Plus: hDFCGF Assay (AID 2283061); details: primary human foreskin fibroblasts;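 further: cells exposed to compound for 24 h before the read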
How it was run: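 Human foreskin fibroblasts in 96-well plates were treated 24 h. Total protein was measured by 0.1% SRB staining after 10% TCA fixation, read at 560 nm. Data were fitted bidirectionally against DMSO.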

[6] = read-out: TIMP metallopeptidase inhibitor 1 (TIMP1), TIMP1 (gene 7076); experiment: BSK_hDFCGF_TIMP1: BioMAP Diversity Plus: hDFCGF Assay for TIMP metallopeptidase inhibitor 1 (TIMP1) Biomarker Activity (AID 2283062); details: primary human foreskin fibroblasts; actives raise or lower the signal
How it was run: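 Human foreskin fibroblast primary cultures dosed for 24 h; secreted/surface TIMP-1 quantified by ELISA. Bidirectional curve fitting against DMSO baseline; cytotoxicity tracked in parallel cultures by SRB total-protein staining.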

[7] = read-out: Monokine induced gamma interferon (MIG), CXCL9 (gene 4283); experiment: BSK_hDFCGF_MIG: BioMAP Diversity Plus: hDFCGF Assay for Monokine induced gamma interferon (MIG) Biomarker Activity (AID 2283063); details: primary human foreskin fibroblasts; actives raise or lower the signal
How it was run: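 MIG/CXCL9 measured by ELISA 24 h after dosing primary human skin fibroblasts. Activity fitted in both directions against DMSO controls. Cytotoxicity was checked in parallel cultures by SRB staining read at 560 nm.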

[8] = read-out: Matrix Metallopeptidase 1 (MMP1), MMP1 (gene 4312); experiment: BSK_hDFCGF_MMP1: BioMAP Diversity Plus: hDFCGF Assay for Matrix Metallopeptidase 1 (MMP1) Biomarker Activity (AID 2283064); details: primary human foreskin fibroblasts; actives raise or lower the signal
How it was run: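 ELISA read-out of MMP1 from human foreskin fibroblasts (primary skin cells), 24 h post-dose. Gain or loss of signal was fitted bidirectionally versus DMSO negative control; cytotoxicity was checked by SRB in parallel cultures.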

[9] = read-out: Vascular cell adhesion molecule 1 (VCAM1), VCAM1 (gene 7412); experiment: BSK_hDFCGF_VCAM1: BioMAP Diversity Plus: hDFCGF Assay for Vascular cell adhesion molecule 1 (VCAM1) Biomarker Activity (AID 2283065); details: primary human foreskin fibroblasts; actives raise or lower the signal
How it was run: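 Human foreskin fibroblast primary cells dosed with chemical, VCAM-1 measured by ELISA at 24 h. Bidirectional curve fitting relative to DMSO as negative control/baseline.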

[10] = read-out: Plasminogen activator inhibitor-1 (PAI1), SERPINE1 (gene 5054); experiment: BSK_hDFCGF_PAI1: BioMAP Diversity Plus: hDFCGF Assay for Plasminogen activator inhibitor-1 (PAI1) Biomarker Activity (AID 2283066); details: primary human foreskin fibroblasts; actives raise or lower the signal
How it was run: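 PAI-1 levels in human dermal foreskin fibroblasts were quantified by ELISA 24 h after dosing, with gain or loss analysed against DMSO. Overt cytotoxicity was checked by sulforhodamine B total-protein staining in parallel cultures.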

[11] = read-out: Intercellular Adhesion Molecule 1 (ICAM1), ICAM1 (gene 3383); experiment: BSK_KF3CT_ICAM1: BioMAP Diversity Plus: KF3CT Assay for Intercellular Adhesion Molecule 1 (ICAM1) Biomarker Activity (AID 2283067); details: primary human keratinocytes with fibroblasts; actives raise or lower the signal
How it was run: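 Human keratinocyte–foreskin fibroblast co-culture was treated for 24 h. Cell-surface ICAM-1 was quantified by ELISA, fitted bidirectionally relative to DMSO. Cytotoxicity was checked in parallel cultures by SRB total-protein staining.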

[12] = read-out: Interferon-gamma inducible Protein 10 (IP10), CXCL10 (gene 3627); experiment: BSK_KF3CT_IP10: BioMAP Diversity Plus: KF3CT Assay for Interferon-gamma inducible Protein 10 (IP10) Biomarker Activity (AID 2283068); details: primary human keratinocytes with fibroblasts; actives raise or lower the signal
How it was run: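 ELISA read-out of IP-10 after 24 h chemical dosing of human skin primary co-culture (keratinocytes, foreskin fibroblasts). Gain or loss of signal relative to DMSO, bidirectional curve fit.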

[13] = BSK_KF3CT_SRB: Viability Assessment in the BioMAP Diversity Plus: KF3CT Assay (AID 2283069); details: primary human keratinocytes with fibroblasts;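 further: read 24 h after compound addition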
How it was run: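 SRB read-out at 560 nm (0.1% stain, TCA-fixed cells) gauges overt cytotoxicity in a human skin keratinocyte–fibroblast co-culture 24 h post-dosing. Signal change was fitted bidirectionally relative to DMSO control.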

[14] = read-out: Interleukin-1 alpha (IL1a), IL1A (gene 3552); experiment: BSK_KF3CT_IL1a: BioMAP Diversity Plus: KF3CT Assay for Interleukin-1 alpha (IL1a) Biomarker Activity (AID 2283070); details: primary human keratinocytes with fibroblasts; actives raise or lower the signal
How it was run: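 Primary skin co-culture (keratinocytes, foreskin fibroblasts), 24 h exposure; ELISA for IL-1a; bidirectional curve fit vs DMSO.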

[15] = read-out: Transforming growth factor beta 1 (TGFb1), TGFB1 (gene 7040); experiment: BSK_KF3CT_TGFb1: BioMAP Diversity Plus: KF3CT Assay for Transforming growth factor beta 1 (TGFb1) Biomarker Activity (AID 2283072); details: primary human keratinocytes with fibroblasts; actives raise or lower the signal
How it was run: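 ELISA quantifies TGF-b1 at 24 h post-dose in a primary human skin co-culture of keratinocytes and fibroblasts, with gain or loss judged against DMSO. Parallel SRB total-protein staining flags overt cytotoxicity.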

[16] = read-out: C-C motif chemokine 2 (Homo sapiens) (UniProt P13500); experiment: BSK_KF3CT_MCP1: BioMAP Diversity Plus: KF3CT Assay for Monocyte Chemoattractant Protein 1 (MCP1/CCL2) Biomarker Activity (AID 2283073); details: primary human keratinocytes with fibroblasts; actives raise or lower the signal
How it was run: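 Human keratinocyte–foreskin fibroblast co-culture; MCP-1 measured by ELISA 24 h after dosing. Bidirectional fit vs DMSO; cytotoxicity tracked by SRB total protein in parallel cultures.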

[17] = read-out: Matrix Metallopeptidase 9 (MMP9), MMP9 (gene 4318); experiment: BSK_KF3CT_MMP9: BioMAP Diversity Plus: KF3CT Assay for Matrix Metallopeptidase 9 (MMP9) Biomarker Activity (AID 2283074); details: primary human keratinocytes with fibroblasts; actives raise or lower the signal
How it was run: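 ELISA read-out of MMP-9 at 24 h post-dosing in a co-culture of human skin keratinocytes and foreskin fibroblasts. Gain or loss of signal was fitted in both directions against DMSO.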

[18] = read-out: urokinase plasminogen activator (uPA), PLAU (gene 5328); experiment: BSK_KF3CT_uPA: BioMAP Diversity Plus: KF3CT Assay for urokinase plasminogen activator (uPA) Biomarker Activity (AID 2283075); details: primary human keratinocytes with fibroblasts; actives raise or lower the signal
How it was run: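 Skin co-culture (keratinocytes + foreskin fibroblasts), human primary; 24 h post-dose; uPA by ELISA; gain/loss fit vs DMSO baseline.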

CD40, CD40 (gene 958) = experiment: BSK_LPS_CD40: BioMAP Diversity Plus: LPS Assay for CD40 Biomarker Activity (AID 2283076); details: primary human HUVEC with PBMC; actives raise or lower the signal
How it was run: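 HUVEC plus PBMC co-culture stimulated with LPS; CD40 quantified by ELISA 24 h after compound dosing. Fitting was bidirectional relative to DMSO. SRB staining of parallel cultures flagged overt cytotoxicity.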

[19] = read-out: TIMP metallopeptidase inhibitor 2 (TIMP2), TIMP2 (gene 7077); experiment: BSK_KF3CT_TIMP2: BioMAP Diversity Plus: KF3CT Assay for TIMP metallopeptidase inhibitor 2 (TIMP2) Biomarker Activity (AID 2283071); details: primary human keratinocytes with fibroblasts; actives raise or lower the signal
How it was run: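 TIMP-2 measured by ELISA at 24 h in human keratinocyte/fibroblast primary co-cultures exposed to chemicals. Both increases and decreases were fitted against DMSO. Parallel cultures were stained with SRB for total protein as an overt-cytotoxicity check.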

Measured: outcome

O=Cc1ccccc1C=O
inactive: [1] | [2] | [3] | [4] | [5] | [6] | [7] | [8] | [9] | [10] | [11] | [12] | [13] | [14] | [15] | [16] | [17] | [18] | CD40, CD40 (gene 958)

CC(=O)S[C@H](C(=O)N[C@H]1Cc2ccccc2[C@H]2CCC[C@@H](C(=O)O)N2C1=O)C(C)C
inactive: [1] | [2] | [3] | [4] | [5] | [6] | [7] | [8] | [10] | [11] | [12] | [13] | [14] | [15] | [16] | [17] | [18] | CD40, CD40 (gene 958)

COC(=O)CCCC(=O)OC
inactive: [1] | [2] | [3] | [4] | [5] | [6] | [7] | [8] | [9] | [10] | [11] | [12] | [13] | [14] | [19] | [15] | [16] | [17] | [18] | CD40, CD40 (gene 958)

O=C(O)c1[nH]n(-c2ccc(S(=O)(=O)O)cc2)c(=O)c1N=Nc1ccc(S(=O)(=O)O)cc1
inactive: [1] | [2] | [3] | [4] | [5] | [6] | [7] | [8] | [9] | [10] | [11] | [12] | [13] | [14] | [19] | [15] | [16] | [17] | [18] | CD40, CD40 (gene 958)

CCCCC(CC)CO (stereo not drawn)
inactive: [1] | [2] | [3] | [4] | [5] | [6] | [7] | [8] | [10] | [11] | [12] | [13] | [14] | [19] | [15] | [16] | [17] | [18] | CD40, CD40 (gene 958)

Cn1cnc2c1c(=O)[nH]c(=O)n2C
inactive: [1] | [2] | [3] | [4] | [5] | [6] | [7] | [8] | [9] | [10] | [11] | [12] | [13] | [14] | [15] | [16] | [17] | [18] | CD40, CD40 (gene 958)

O=[Si]=O
inactive: [1] | [2] | [3] | [4] | [5] | [6] | [7] | [8] | [10] | [11] | [12] | [13] | [14] | [19] | [15] | [17] | [18] | CD40, CD40 (gene 958)
